The test system of this experiment is Chordin-like protein 2 (CHRDL2). Description: compounds binding chordin-like 2 – biochemical, small-molecule microarray, 635 nm fluorescence, primary screen (AID 1126).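 Further: printed compound slides probed with Chrdl2 protein at 4 µg/mL for 1 h at 4 C; score merges 667 nm emission intensity with signal to noise over three replicate slides.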 To be noted: fluorescence 635 nm, higher = more signal.
`CSCC[C@@H]1NC(=O)CC=C[C@@H](C)COC(=O)[C@H](C)COC1=O` yielded a composite z-score of 1.64.
With `CC1(C)O[C@H]2O[C@H]([C@H](O)CON=C3[C@H]4CCn5c(=O)n(-c6ccccc6)c(=O)n5[C@H]4[C@H](O)[C@@H]4O[C@H]34)[C@H](O)[C@H]2O1` the figure was 0.19.
Regarding `COc1cccc([C@H]2Oc3ccc(OC)cc3C(=NO[C@@H](C)c3cc(-c4c(C)cc(C)cc4C)no3)[C@@H]2O)c1`, the composite z-score is -0.861.
In the case of `CC(=O)OC[C@H]1O[C@H](C#CCCc2ccccc2)C=C[C@@H]1OC(C)=O`, the composite z-score is 0.697.
With `CC(C)=CCCC(C)=CCON=C1C[C@@H](O)[C@@H](O)[C@@H]2[C@@H]3C(=O)N(C4CCCCC4)C(=O)[C@@H]3CC[C@H]12` the figure was 1.07.
Regarding `COC(=O)[C@H](C)NC(=O)CCC1CC(OC(=O)NCc2ccc3c(c2)OCO3)CC2(CCCC(COC(=O)NCCc3ccc(Cl)cc3)O2)O1` (stereo partly specified), the composite z-score amounted to 1.26.
Consider `COC(=O)[C@H](C)NC(=O)CCC1CC(OC(=O)NCCc2ccc(F)cc2)CC2(CCCC(COC(=O)NCC3CCCCC3)O2)O1` (stereo partly specified), for which the composite z-score worked out at 0.507.
With `CCN1C(=O)[C@H]2[C@H]3[C@H](O)[C@H](O)CC(=NO[C@H](C)c4cn([C@H](CO)Cc5ccccc5)nn4)[C@@H]3CC[C@H]2C1=O` the figure was -0.0064.
With `CCN1C(C)=C(C(=O)OC)[C@@H](c2ccccc2)N2C(=O)[C@](O)(C(=O)OC)CC(C(C)=O)=C12` the figure was 0.285.
With `C=CC[C@@H]1C=C[C@H](ON=C(C)CCN2CCCCc3nc(C)c(C)cc32)[C@@H](CO)O1` the figure was 1.47.
In the case of `CC(C)=NOC(C)CN1CCCCc2nc(C)c(C)cc21` (stereo unspecified), the composite z-score came out at 0.732.
With `CCOC(=O)[C@H](Cc1ccccc1)NC(=O)CCC1CC(OC(=O)NCCc2ccc(F)cc2)CC2(CCCC(COC(=O)NCCOc3ccccc3)O2)O1` (stereo partly specified) the figure was 0.508; with `Cc1ccc(S(=O)(=O)N[C@@H]2COC(=O)CC=C[C@@H](C)[C@H](NS(=O)(=O)c3ccc(C)cc3)COC(=O)[C@H](C)NC(=O)CC=C[C@H]2C)cc1`, 0.835; with `CCOC(=O)CCN1C(=O)[C@H]2[C@H]3[C@H](O)[C@H](O)CC(=NOCC(C)C)[C@@H]3CC[C@H]2C1=O`, 1.45.
With `CC(=O)OC[C@H]1O[C@H](CCON=C(C)CCN2CCCc3nc(C)c(C)cc32)C=C[C@@H]1OC(C)=O` the figure was 0.662; with `Cc1cc2c(nc1C)CCCCN2CC(O)CN1CCCc2nc(-c3ccc(Br)cc3)ccc21` (stereo unspecified), 0.613; with `CC(C)(C)N1C(=O)[C@H]2[C@@H]3C(=CC[C@H]2C1=O)C(=O)[C@H]1O[C@H]1[C@H]3O`, 1.04.
With `CC(CCN1CCCc2nc(C)c(C)cc21)=NOC[C@@H](C)[C@H](OCc1ccccc1)C(C)C` the figure was -0.621; with `CON=C(C)CCC(=O)OC[C@H]1O[C@H](C#Cc2ccccc2)C=C[C@@H]1Oc1ccc(C)cc1`, 0.479.
Take `C[C@@H]1CC[C@@H](C(=O)O)N[C@H]1c1cccc(N2CCOCC2)c1`: the composite z-score was 0.224.
`O=C1C2=CC[C@H]3C(=O)N(C4CCCCC4)C(=O)[C@H]3[C@H]2[C@H](O)[C@@H]2O[C@H]12` returned a composite z-score of 0.0365.
With `CCOC(=O)[C@H](Cc1ccccc1)NC(=O)CCC1CC(OC(=O)NCCc2ccc(F)cc2)CC2(CCCC(COC(=O)NCc3cccc(C(F)(F)F)c3)O2)O1` (stereo partly specified) the figure was 0.285; with `O=C1[C@H]2[C@H]3[C@H](O)[C@H](O)CC(=NO[C@@H]4O[C@H](CO)[C@@H](O)[C@H](O)[C@H]4O)[C@H]3CC[C@H]2C(=O)N1C[C@@H]1CCCO1`, 0.109.
The same measure for `CC(CCC(=O)OC[C@H]1O[C@H](C#Cc2ccccc2)C=C[C@@H]1Oc1ccc(C)cc1)=NOC[C@@H](C)[C@H](OCc1ccccc1)C(C)C`: -0.606; for `C[C@@H]1CC[C@H]2C(=O)OC(Cc3ccccc3)CN2[C@H]1c1ccc(Br)cc1` (stereo partly specified): 0.257.
In turn, `COC(=O)CC=C[C@@H](C)[C@@H](C=NOC[C@@H](O)COCc1ccco1)OC` gave a composite z-score of 1.36.
Regarding `CCc1cc2c(nc1CC)CCN(CCC(C)=NOC[C@@H](C)[C@H](OCc1ccccc1)C(C)C)C2`, the composite z-score is -1.05.
The same measure for `O=C1C2=CC[C@H]3C(=O)N(C[C@@H]4CCCO4)C(=O)[C@H]3[C@H]2[C@H](O)[C@@H]2O[C@H]12`: 0.362; for `CCOC(=O)CCN1C(=O)[C@H]2[C@H]3[C@H](O)[C@H](O)CC(=NNC(=O)OCC)[C@H]3CC[C@H]2C1=O`: 1.27; for `COc1ccc2c(c1)O[C@@H](c1cccc(C(F)(F)F)c1)[C@H](O)C2=O`: 0.647.
`COC(=O)CC=C[C@@H](C)[C@@H](C=NOC(C)CN1CCCCc2nc(C)c(C)cc21)NS(=O)(=O)c1ccc(C)cc1` (stereo partly specified): the composite z-score was 1.17.
With `CCOC(=O)[C@H](Cc1ccccc1)NC(=O)CCC1CC(OC(=O)NCc2cccc3ccccc23)CC2(CCCC(COC(=O)NCCc3ccccc3OC)O2)O1` (stereo partly specified), the composite z-score was determined as 0.241.
As to `O=C1C=C[C@@H](O)[C@@H]2[C@@H]3C(=O)N(c4cccc(Oc5ccccc5)c4)C(=O)[C@@H]3CC[C@@H]12`, the composite z-score is 0.417.
As for `O=C1C=C[C@@H](O)[C@@H]2[C@@H]3C(=O)N(Cc4ccccc4)C(=O)[C@@H]3CC[C@@H]12`, the composite z-score amounted to 0.482.
Consider `COC(=O)[C@H](C)NC(=O)CCC1CC(OC(=O)NCc2ccc3c(c2)OCO3)CC2(CCCC(COC(=O)NCc3ccccc3)O2)O1` (stereo partly specified), for which the composite z-score was 0.133.
The same measure for `COc1ccc(COC(=O)NN=C2C[C@@H](O)[C@@H](O)[C@@H]3[C@@H]4C(=O)N(C(C)(C)C)C(=O)[C@@H]4CC[C@@H]23)cc1`: 0.59.

These data come from PubChem BioAssay.
